{"source": "PubChem BioAssay (NCI)", "note": "Compounds without any hit were thinned out: in the full panel of roughly 83,000, 20% have a hit.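 Step 1: grow cells in 96-well plates. Step 2: add test compound at a single concentration. Step 3: incubate 48 h. Step 4: record percent growth.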 Values without a mark were called inactive. Activity calls are given as the source filed them. Rule for the calls: active = growth percent below 10; inactive = the rest."}
{"system": "NCI-H23 lung", "experiment": "NCI-60 one-dose screen, 48 h (100 = growth as untreated, 0 = no growth, -100 = all killed)", "conditions": "10 µM unless noted"}
{"smiles": "O=C(COc1ccc(NC(=O)Nc2ccc(Cl)c(Cl)c2)cc1)N=Nc1c(O)[nH]c2ccc([N+](=O)[O-])cc12", "growth": "62.1%"}
{"smiles": "COc1cc(-c2nc3cc(Cl)c(Cl)cc3[nH]2)ccc1OCc1nnc(-c2cccs2)o1", "growth": "47.4%"}
{"smiles": "CCCCCCCCc1ccc(C(=O)Nc2ccc(C)cc2C(=O)O)cc1C", "growth": "99.6%"}
{"smiles": "CCOP(=O)(OCCCl)c1nc(-c2ccc(C)cc2)oc1NCc1ccccc1", "note": "(stereo not drawn)", "growth": "75.3%"}
{"smiles": "NS(=O)(=O)c1ccc(N=Nc2c(O)n(CC(=O)Nc3ccccc3)c3ccccc23)cc1", "growth": "-19.1% (active)"}
{"smiles": "CC1(C)CC[C@]2(C(=O)Nc3ccccc3)CC[C@]3(C)C(=CCC4[C@@]5(C)C[C@@H](O)[C@H](O)[C@@](C)(CO)C5CC[C@]43C)C2C1", "note": "(stereo partly drawn)", "growth": "75.9%"}
{"smiles": "COc1ccccc1C(=O)NN1C(=O)/C(=C/C2=Cc3ccccc3OC2)SC1=S", "growth": "106%"}
{"smiles": "COc1ccc(NC(=O)[C@H](CO)NC(=O)OC(C)(C)C)cc1C(=O)Nc1cccc(C2CC(=O)c3c(cc(OC)c(OC)c3OC)O2)c1", "note": "(stereo partly drawn)", "growth": "50.7%"}
{"smiles": "COc1ccc(C2(SCCNCc3cc(N(C)C)ccn3)c3ccccc3C=Cc3ccccc32)cc1", "growth": "13.5%"}
{"smiles": "COc1ccc2[nH]c(O)c(N=NC(=O)COc3ccc(NC(=O)Nc4ccccc4)cc3)c2c1", "growth": "20.2%"}
{"smiles": "COc1cc(/C=C/C(=O)c2ccc(C)cc2)ccc1Oc1nc(Nc2ccc(F)cc2)nc(N(C)C)n1", "growth": "39%"}
{"smiles": "CCN(CC)CCOc1ccc(Nc2ncc3cc(-c4ccc(O)c(C#N)c4)c(=O)n(C)c3n2)cc1", "growth": "98%"}
{"smiles": "CC(/C=C1\\SC(=S)N(CCCC(=O)NC(CC(C)C)C(=O)O)C1=O)=C\\c1ccccc1", "note": "(stereo not drawn)", "growth": "96.5%"}
{"smiles": "COc1cc2c(c(OC)c1OC)C(=O)CC(c1cccc(NC(=O)c3cc(N)ccc3Cl)c1)O2", "note": "(stereo not drawn)", "growth": "71.9%"}
{"smiles": "CC(=O)OC[C@@]1(C)C2CC[C@]3(C)C(CC=C4C5CC(C)(C)CC[C@]5(C(=O)Nc5cccc(C)c5)CC[C@]43C)[C@@]2(C)C[C@@H](OC(C)=O)[C@@H]1OC(C)=O", "note": "(stereo partly drawn)", "growth": "45%"}
{"smiles": "CCCCc1c(Nn2cnnn2)no[n+]1[O-]", "growth": "56.2%"}
{"smiles": "CC(C)Sc1nc(NCCc2c[nH]c3ccccc23)c(C#N)c(-c2ccc(F)cc2)n1", "growth": "46.2%"}
{"smiles": "C=C1CCC2C3(C)COC(c4ccc(F)cc4)OC3CCC2(C)C1CC(O)C1=CCOC1=O", "note": "(stereo not drawn)", "growth": "51.2%"}
{"smiles": "NS(=O)(=O)c1ccc(N=Nc2c(O)n(CC(=O)Nc3ccccc3Cl)c3ccccc23)cc1", "growth": "30%"}
{"smiles": "Cc1ccccc1[C@H]1C(C(=O)c2ccc(Cl)cc2)C2(N[C@@H]1c1ccccc1)C(=O)Nc1ccc(Cl)cc12", "note": "(stereo partly drawn)", "growth": "-56.2% (active)"}
{"smiles": "CCCCCCCCc1ccc(S(=O)(=O)Nc2ccc(CC)cc2C(=O)O)cc1", "growth": "97.3%"}
{"smiles": "CCC(C)(C)c1ccc(OCCCCN2CCN(c3ccncc3)CC2)cc1", "growth": "22.1%"}
{"smiles": "COc1ccc(C(=O)/C=C/c2ccc(Oc3nc(Nc4ccc(F)cc4)nc(N(C)C)n3)c(OC)c2)cc1", "growth": "42%"}
{"smiles": "S=c1c2ccccc2nc2n1CCc1c-2[nH]c2ccccc12", "growth": "62%"}
{"smiles": "CCOC(=O)COc1c(OC)c(OC)cc2oc(-c3cccc(C(=O)Nc4ccc(Cl)cc4)c3)cc(=O)c12", "growth": "62.9%"}
{"system": "NCI-H226 lung", "experiment": "NCI-60 one-dose screen, 48 h (100 = growth as untreated, 0 = no growth, -100 = all killed)", "conditions": "10 µM unless noted"}
{"smiles": "C/C(=N\\N=C1/C(=O)Nc2ccc(Cl)cc21)c1ccc2c(c1)Nc1ccccc1S2", "growth": "31.3%"}
{"smiles": "CCCSc1nc(NCCc2c[nH]c3ccccc23)c(C#N)c(-c2ccc(F)cc2)n1", "growth": "32.5%"}
{"smiles": "COc1cc(C2CC(c3cc(OC)c(OC)c(OC)c3)=NN2C(C)=O)ccc1OCc1ccccc1", "note": "(stereo not drawn)", "growth": "28%"}
{"smiles": "Cc1cc2c(cc1Cl)C(=O)/C(=C/c1ccccc1)O2", "growth": "14.6%"}
{"smiles": "COc1ccc2[nH]cc(-c3nc(N)nnc3-c3cn(C)c4ncccc34)c2c1", "growth": "66.4%"}
{"smiles": "Cc1ccc(C(=O)CSc2nc3ccc(F)cc3c(=O)n2-c2ccc(Cl)cc2)cc1", "growth": "-21.9% (active)"}
{"smiles": "CCCCSc1nc(NCCc2c[nH]c3ccccc23)c(C#N)c(-c2ccccc2)n1", "growth": "44.6%"}
{"smiles": "Cn1cc(-c2nc(N)nnc2-c2c[nH]c3ccc(Br)cc23)c2cccnc21", "growth": "87.1%"}
{"smiles": "CN(C)CCOc1ccc(C(=O)C2[C@H](c3ccc(Cl)cc3)[C@@H](c3ccccc3)NC23C(=O)Nc2ccc(Br)cc23)cc1", "note": "(stereo partly drawn)", "growth": "43.7%"}
{"smiles": "CN1CCN(/C(=N\\c2sc(-c3ccccc3)nc2-c2ccccc2)c2ccccc2)CC1", "growth": "96.4%"}
{"smiles": "CCCSc1nc(NCCc2c[nH]c3ccccc23)c(C#N)c(-c2ccccc2)n1", "growth": "65.4%"}
{"smiles": "CCN(CC)c1ccnc(CNCCSC(c2ccccc2)(c2ccccc2)c2ccc(OC)cc2)c1", "growth": "-7.73% (active)"}
{"smiles": "COc1cc2oc(-c3cccc(C(=O)Nc4cccc([N+](=O)[O-])c4)c3)cc(=O)c2c(OC)c1OC", "growth": "-18.5% (active)"}
{"smiles": "O=C(COc1ccc(NC(=O)Nc2ccc(Cl)c(Cl)c2)cc1)N=Nc1c(O)[nH]c2ccc([N+](=O)[O-])cc12", "growth": "90.1%"}
{"smiles": "COc1cc(-c2nc3cc(Cl)c(Cl)cc3[nH]2)ccc1OCc1nnc(-c2cccs2)o1", "growth": "54.7%"}
{"smiles": "CCCCCCCCc1ccc(C(=O)Nc2ccc(C)cc2C(=O)O)cc1C", "growth": "89.4%"}
{"smiles": "CCOP(=O)(OCCCl)c1nc(-c2ccc(C)cc2)oc1NCc1ccccc1", "note": "(stereo not drawn)", "growth": "88%"}
{"smiles": "NS(=O)(=O)c1ccc(N=Nc2c(O)n(CC(=O)Nc3ccccc3)c3ccccc23)cc1", "growth": "25.3%"}
{"smiles": "CC1(C)CC[C@]2(C(=O)Nc3ccccc3)CC[C@]3(C)C(=CCC4[C@@]5(C)C[C@@H](O)[C@H](O)[C@@](C)(CO)C5CC[C@]43C)C2C1", "note": "(stereo partly drawn)", "growth": "54.3%"}
{"smiles": "COc1ccccc1C(=O)NN1C(=O)/C(=C/C2=Cc3ccccc3OC2)SC1=S", "growth": "98.9%"}
{"smiles": "COc1ccc(NC(=O)[C@H](CO)NC(=O)OC(C)(C)C)cc1C(=O)Nc1cccc(C2CC(=O)c3c(cc(OC)c(OC)c3OC)O2)c1", "note": "(stereo partly drawn)", "growth": "48.1%"}
{"smiles": "COc1ccc(C2(SCCNCc3cc(N(C)C)ccn3)c3ccccc3C=Cc3ccccc32)cc1", "growth": "50.6%"}
{"smiles": "COc1ccc2[nH]c(O)c(N=NC(=O)COc3ccc(NC(=O)Nc4ccccc4)cc3)c2c1", "growth": "26.7%"}
{"smiles": "COc1cc(/C=C/C(=O)c2ccc(C)cc2)ccc1Oc1nc(Nc2ccc(F)cc2)nc(N(C)C)n1", "growth": "61.9%"}
{"smiles": "CCN(CC)CCOc1ccc(Nc2ncc3cc(-c4ccc(O)c(C#N)c4)c(=O)n(C)c3n2)cc1", "growth": "49.3%"}
{"smiles": "CC(/C=C1\\SC(=S)N(CCCC(=O)NC(CC(C)C)C(=O)O)C1=O)=C\\c1ccccc1", "note": "(stereo not drawn)", "growth": "91.1%"}
{"smiles": "COc1cc2c(c(OC)c1OC)C(=O)CC(c1cccc(NC(=O)c3cc(N)ccc3Cl)c1)O2", "note": "(stereo not drawn)", "growth": "54.3%"}
{"smiles": "CC(=O)OC[C@@]1(C)C2CC[C@]3(C)C(CC=C4C5CC(C)(C)CC[C@]5(C(=O)Nc5cccc(C)c5)CC[C@]43C)[C@@]2(C)C[C@@H](OC(C)=O)[C@@H]1OC(C)=O", "note": "(stereo partly drawn)", "growth": "39%"}
{"smiles": "CCCCc1c(Nn2cnnn2)no[n+]1[O-]", "growth": "82%"}
{"smiles": "CC(C)Sc1nc(NCCc2c[nH]c3ccccc23)c(C#N)c(-c2ccc(F)cc2)n1", "growth": "54.5%"}
{"smiles": "C=C1CCC2C3(C)COC(c4ccc(F)cc4)OC3CCC2(C)C1CC(O)C1=CCOC1=O", "note": "(stereo not drawn)", "growth": "58%"}
{"smiles": "NS(=O)(=O)c1ccc(N=Nc2c(O)n(CC(=O)Nc3ccccc3Cl)c3ccccc23)cc1", "growth": "-1.16% (active)"}
{"smiles": "Cc1ccccc1[C@H]1C(C(=O)c2ccc(Cl)cc2)C2(N[C@@H]1c1ccccc1)C(=O)Nc1ccc(Cl)cc12", "note": "(stereo partly drawn)", "growth": "-60.2% (active)"}
{"smiles": "CCCCCCCCc1ccc(S(=O)(=O)Nc2ccc(CC)cc2C(=O)O)cc1", "growth": "88%"}
{"smiles": "CCC(C)(C)c1ccc(OCCCCN2CCN(c3ccncc3)CC2)cc1", "growth": "39.8%"}
{"smiles": "COc1ccc(C(=O)/C=C/c2ccc(Oc3nc(Nc4ccc(F)cc4)nc(N(C)C)n3)c(OC)c2)cc1", "growth": "69.7%"}
{"smiles": "S=c1c2ccccc2nc2n1CCc1c-2[nH]c2ccccc12", "growth": "30.8%"}
{"smiles": "CCOC(=O)COc1c(OC)c(OC)cc2oc(-c3cccc(C(=O)Nc4ccc(Cl)cc4)c3)cc(=O)c12", "growth": "76.2%"}
